From PubChem BioAssay (NCI)
The panel holds about 79,000 compounds, 15% with a hit somewhere; the sample as a whole holds those more often. Unmarked numbers belong to inactive results. The source made the active and inactive calls. No stated cut-off is given here; in the data, active means growth inhibition above about 70%; inactive means the rest.

Assay: NCI Yeast Anticancer Drug Screen. Data for the bub3 strain (AID 167)
Conditions: S. cerevisiae bub3 mutant strain, stronger effect = higher value
Method: Growth inhibition of yeast strains with defined genetic alterations is measured as a screen for potential anti-cancer activity. Selected strains with alterations in DNA damage repair or cell cycle control were exposed to compounds and growth inhibition was measured relative to vehicle treated controls. The strain used in this assay is bub3

[1] = at 5.0 µM (retest, dose inferred, filed as 0.5)
[2] = at 50.0 µM (retest, dose inferred, filed as 5.0)

Which growth inhibition [1] does the source give for `N#Cc1c(Cl)nnc(-c2ccccc2)c1-c1ccccc1` here?
Its growth inhibition is 1%.

And the growth inhibition [2]?
Its growth inhibition is 91% (active).

And the growth inhibition (at 50.0 µM)?
Its growth inhibition is 93.5% (active).

What does the source list for `CC[C@@]1(O)C[C@H](OC2CC(N(C)C)C(OC3CC(O)C(OC4CCC(=O)C(C)O4)C(C)O3)C(C)O2)c2c(cc3c(c2O)C(=O)c2c(O)cccc2C3=O)[C@H]1C(=O)OC` (some centres not stated)?
growth inhibition [1]: 95% (active); growth inhibition [2]: 98% (active); growth inhibition (at 50.0 µM): 91.8% (active)

With `C=CC1(c2ccc(-c3ccccc3)cc2)OCCO1` as the compound, how does the growth inhibition [1] read?
Its growth inhibition is -22%.

What about the growth inhibition [2] of the same compound?
Its growth inhibition is -6%.

What about the growth inhibition (at 50.0 µM) of the same compound?
Its growth inhibition is 64.1%.

Which growth inhibition [1] does the source give for `Cc1ccc(NC(=O)CC2SC(N)=NC2=O)cc1C` (configuration not stated) here?
The growth inhibition was 0%.

What about the growth inhibition [2] of the same compound?
Its growth inhibition is -4%.

And the growth inhibition (at 50.0 µM)?
Its growth inhibition is 89.1% (active).

With `Nc1c(Cl)[nH]c(C(F)(F)F)nc1=S` as the compound, how does the growth inhibition [1] read?
Its growth inhibition is -3%.

And the growth inhibition [2]?
Its growth inhibition is 10%.

And the growth inhibition (at 50.0 µM)?
Its growth inhibition is -9.45%.

For `C/C(=N/O)C1CC(CCC2([N+](=O)[O-])CCC(C)(O)C(/C(C)=N/O)C2)([N+](=O)[O-])CCC1(C)O` (configuration not stated), which growth inhibition [1] is on record?
Its growth inhibition is 3%.

And the growth inhibition [2]?
Its growth inhibition is -2%.

What about the growth inhibition (at 50.0 µM) of the same compound?
The growth inhibition was 90.5% (active).

Which results are given for `CC12CC[C@@H](C(C)(C)O)C1[C@@H](O)CC1(C)C2CCC2[C@@]3(C)CC[C@H](O)C(C)(C)C3C(O)C[C@]21C` (some centres not stated)?
growth inhibition [1]: 15%; growth inhibition [2]: 98% (active); growth inhibition (at 50.0 µM): 91.8% (active)

For `N=C(N)SCc1ccc(Br)cc1`, which growth inhibition [1] is on record?
Its growth inhibition is -18%.

And the growth inhibition [2]?
The growth inhibition was 35%.

What about the growth inhibition (at 50.0 µM) of the same compound?
The growth inhibition was 16.9%.

Which results are given for `Cc1c2cc[n+]([O-])cc2c(C)c2c1oc1ccccc12`?
growth inhibition [1]: 32%; growth inhibition [2]: 99% (active); growth inhibition (at 50.0 µM): 95.2% (active)

Which growth inhibition [1] does the source give for `CC(=O)[O-].O=C(N/N=C/c1ccccc1[O-])c1ccccc1.[Zn+2]` here?
Its growth inhibition is -10%.

What about the growth inhibition [2] of the same compound?
Its growth inhibition is 70% (active).

What about the growth inhibition (at 50.0 µM) of the same compound?
The growth inhibition was 0.3%.

For `ClC(Cl)(Cl)C1=CC2c3ccccc3C1c1ccccc12`, which growth inhibition [1] is on record?
The growth inhibition was -9%.

What about the growth inhibition [2] of the same compound?
Its growth inhibition is 92% (active).

What about the growth inhibition (at 50.0 µM) of the same compound?
The growth inhibition was 28.7%.

Which growth inhibition [1] does the source give for `CCOC(=O)c1ccc(NC(=O)O/N=C(/Cl)CCl)cc1` here?
The growth inhibition was -16%.

What about the growth inhibition [2] of the same compound?
Its growth inhibition is 43%.

What about the growth inhibition (at 50.0 µM) of the same compound?
The growth inhibition was 73.5% (active).

For `CC1=CC(C)(C)Nc2cc(N)ccc21`, which growth inhibition [1] is on record?
The growth inhibition was -74%.

And the growth inhibition [2]?
Its growth inhibition is -85%.

What about the growth inhibition (at 50.0 µM) of the same compound?
Its growth inhibition is 39.3%.

Which growth inhibition [1] does the source give for `COc1ccccc1NC(=O)O/N=C(/Cl)C(C)C` here?
Its growth inhibition is -26%.

What about the growth inhibition [2] of the same compound?
Its growth inhibition is 95% (active).

What about the growth inhibition (at 50.0 µM) of the same compound?
The growth inhibition was 80.5% (active).
